Compound activity: PubChem, several laboratories
Exocytosis inh: lytic granule exocytosis inhibition; inhibition, % at 10 µM; hit rate 0.66% among 360,000; TALL-104 LAMP-1 surface exposure, flow cytometry; cells stimulated with thapsigargin and PMA;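 active = inhibition above about 55%, limit read from the data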
ABCB6 inh MLPCN: inhibitors of human ABC transporter ABCB6. Q9NP58. K562-ABCB6 porphyrin accumulation, flow cytometry, 1 h; stronger effect = lower value. hit rate 0.19% among 360,000. AID 602162. fluorescence ratio to DMSO, % at 10 µM;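 active = fluorescence ratio to DMSO below 75%, the collection mean minus 3 SD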;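 note: signal is porphyrin accumulated inside mitochondria; 100% equals median channel fluorescence of DMSO control wells; lower ratio means ABCB6 inhibition with less porphyrin fluorescence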
Target sequence (Q9NP58 whole entry, looked up): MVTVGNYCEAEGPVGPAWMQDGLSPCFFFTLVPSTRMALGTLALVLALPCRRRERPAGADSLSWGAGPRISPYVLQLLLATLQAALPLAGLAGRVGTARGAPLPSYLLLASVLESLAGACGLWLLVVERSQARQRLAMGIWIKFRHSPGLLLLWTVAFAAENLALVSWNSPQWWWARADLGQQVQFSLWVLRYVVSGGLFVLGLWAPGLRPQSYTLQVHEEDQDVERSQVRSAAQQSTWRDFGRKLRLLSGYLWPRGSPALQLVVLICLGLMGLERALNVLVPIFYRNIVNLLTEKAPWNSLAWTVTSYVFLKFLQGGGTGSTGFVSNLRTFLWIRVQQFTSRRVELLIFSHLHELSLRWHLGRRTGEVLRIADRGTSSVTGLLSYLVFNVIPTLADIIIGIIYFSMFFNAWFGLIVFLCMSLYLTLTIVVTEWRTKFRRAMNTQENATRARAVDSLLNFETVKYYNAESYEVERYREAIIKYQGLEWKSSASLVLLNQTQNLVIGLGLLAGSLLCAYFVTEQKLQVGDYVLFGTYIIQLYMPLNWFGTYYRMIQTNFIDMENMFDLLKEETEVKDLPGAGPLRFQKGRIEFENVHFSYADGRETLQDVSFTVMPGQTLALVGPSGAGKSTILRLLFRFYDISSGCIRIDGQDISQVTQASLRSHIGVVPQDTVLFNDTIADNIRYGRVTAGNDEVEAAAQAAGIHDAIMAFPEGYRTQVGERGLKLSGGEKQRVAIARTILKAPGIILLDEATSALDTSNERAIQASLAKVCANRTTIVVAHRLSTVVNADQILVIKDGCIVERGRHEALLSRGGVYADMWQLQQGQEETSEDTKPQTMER
PG9 binder: small molecules binding HIV-1 gp120 antibody PG9; TR-FRET gp120-PG9 antibody binding; inhibition, % at 6.7 µM; hit rate 0.43% among 360,000; AID 624416; in the data active = inhibition above about 8.5%
rCAG RNA binder: binds r(CAG) RNA repeats; r(CAG) RNA repeat, TO-PRO-1 dye displacement fluorescence; inhibition, % at 3 µM; hit rate 1.3% among 370,000;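 active = inhibition above the plate cutoff, the mean of all test compounds on that plate plus 3 SD, cut at about 35% in these data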;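 note: 0% = DMSO alone and 100% = 100 µM mitoxantrone as full dye displacement; higher means more dye released from RNA so lower well fluorescence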
rCAG binder conf: r(CAG) RNA repeat binding, confirmation; shares compounds with rCAG RNA binder; TO-PRO-1 dye displacement fluorescence; inhibition, % at 3 µM; hit rate 70% among 4,300;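 active = inhibition above a per-plate cutoff, the mean inhibition of sample wells plus 3 SD, cut at about 35% in these data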;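 note: loss of TO-PRO-1 fluorescence as compound displaces dye from 1x1 AA loop RNA; 0% = DMSO only wells and 100% = 100 µM mitoxantrone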
dCAG dye counter: DNA CAG dye complex inhibition counter-screen; shares compounds with rCAG RNA binder; d(CAG) DNA oligo TO-PRO-1 dye displacement, fluorescence; inhibition, % at 3 µM; hit rate 94% among 4,300; AID 652068;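 active = inhibition above its plate's cutoff, the mean test-well inhibition plus 3 SD, cut at about 4.8% in these data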;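 note: 0% = DNA dye mix with DMSO and 100% = 100 µM mitoxantrone; hits displace the dye from DNA and so lower well fluorescence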
Numbers without * were called inactive. A selection: hits, their analogues and other compounds. The true share with any hit is near 2.5%.

Screening CCOc1cc(/C=C(/C#N)c2nc3ccccc3[nH]2)ccc1OCc1ccc(C(=O)O)o1 returned Exocytosis inh 0, ABCB6 inh MLPCN 102, PG9 binder -7, rCAG RNA binder 49*, rCAG binder conf 39* and dCAG dye counter 8.6*.
`C=CCOC(=O)N1CCC(NS(=O)(=O)c2ccc3c(c2)CCN3C(C)=O)CC1` gave rCAG RNA binder 5.
`CCCOc1ccc(/C=N/NC(=S)Nc2ccccc2[N+](=O)[O-])c(O)c1` gave PG9 binder 1, rCAG RNA binder 49*, rCAG binder conf 45* and dCAG dye counter 20*.
Screening O=S(=O)(Nc1ncccn1)c1ccc(NC(=S)N2CCN(Cc3ccc(F)cc3Cl)CC2)cc1 returned Exocytosis inh 2, ABCB6 inh MLPCN 93, PG9 binder 0, rCAG RNA binder 39*, rCAG binder conf 38* and dCAG dye counter 11*.
Screening C=CCn1c(C)nnc1SCC(=O)Nc1nccs1 returned Exocytosis inh 3, ABCB6 inh MLPCN 94, PG9 binder -3 and rCAG RNA binder -1.
Screening COc1ccc(C2=CC(=O)C[C@H](c3ccc(Cl)cc3)C2)cc1 returned Exocytosis inh -4, ABCB6 inh MLPCN 101, PG9 binder 0 and rCAG RNA binder 10.
`COc1ccc(CNC(=O)CSc2nnc(NC(=O)C3CC3)s2)cc1` gave Exocytosis inh -11, ABCB6 inh MLPCN 96, PG9 binder -1 and rCAG RNA binder 2.
`CNC(=O)c1ccc(Nc2nc(-c3ccccc3)nc3ccccc23)cc1` gave Exocytosis inh 6, ABCB6 inh MLPCN 93, PG9 binder 2 and rCAG RNA binder 15.
`O=[N+]([O-])c1ccc2c(c1)ncn2CCc1ccccc1` gave Exocytosis inh -3, ABCB6 inh MLPCN 91, PG9 binder -1 and rCAG RNA binder -1.
For CCc1cccc(OCC(=O)Nc2ccc(S(=O)(=O)Nc3onc(C)c3C)cc2)c1 the results were Exocytosis inh -5, ABCB6 inh MLPCN 102, PG9 binder -1, rCAG RNA binder 37*, rCAG binder conf 31 and dCAG dye counter 7.1*.
For CCCCCOc1ccc(C2C(C(=O)c3ccc(C)o3)=C(O)C(=O)N2c2cc(C)on2)cc1 (stereo unspecified) the results were Exocytosis inh 4, ABCB6 inh MLPCN 113, PG9 binder 6, rCAG RNA binder 36*, rCAG binder conf 49* and dCAG dye counter 15*.
For CC(=O)c1sc(-c2ccccc2)cc1NS(=O)(=O)c1ccc(C)cc1 the results were Exocytosis inh -2, ABCB6 inh MLPCN 95, PG9 binder 0 and rCAG RNA binder 9.
Cc1ccc(/C=C2\SC(=S)N(CCC(=O)NNC(=O)c3ccc(O)cc3)C2=O)cc1 was read as Exocytosis inh -1, ABCB6 inh MLPCN 104, PG9 binder 1 and rCAG RNA binder 14.
Cc1ccnc(NC(=S)NC(=O)/C=C/c2ccc(Cl)cc2)c1 was read as Exocytosis inh 5, ABCB6 inh MLPCN 102, PG9 binder 0 and rCAG RNA binder 1.
For O=C(CCN1C(=O)S/C(=C/c2ccccc2)C1=O)Nc1ccc(O)c(C(=O)O)c1 the results were Exocytosis inh -2, ABCB6 inh MLPCN 101, PG9 binder -1, rCAG RNA binder 56*, rCAG binder conf 40* and dCAG dye counter 14*.
Screening Nc1nc(-c2cc(O)ccc2[N+](=O)[O-])cc(-c2ccccc2)c1[N+](=O)[O-] returned Exocytosis inh 1, ABCB6 inh MLPCN 99, PG9 binder 2, rCAG RNA binder 57*, rCAG binder conf 44* and dCAG dye counter 24*.
For COc1cc(/C=C2\C(=N)N3N=C(S(C)(=O)=O)SC3=NC2=O)ccc1OC(=O)c1cccs1 the results were Exocytosis inh 3, ABCB6 inh MLPCN 106, PG9 binder -1, rCAG RNA binder 52*, rCAG binder conf 86* and dCAG dye counter 63*.
COc1ccc(OCc2nnc(SCC(=O)Nc3cccc(C(C)=O)c3)o2)cc1 was read as Exocytosis inh 1, ABCB6 inh MLPCN 100, PG9 binder 1 and rCAG RNA binder 4.
For CCCCNC(=O)NS(=O)(=O)c1ccc(NC(=O)CSc2nnc(-c3cccs3)n2-c2ccc(OC)cc2)cc1 the results were rCAG RNA binder 54*, rCAG binder conf 62* and dCAG dye counter 23*.
Screening Cc1c(C)n(CCCN(C)C)c2ncnc(NC3CCCCC3)c12 returned Exocytosis inh 14, ABCB6 inh MLPCN 92, PG9 binder -2 and rCAG RNA binder -2.
For CCOC(=O)c1c(NC(=O)CSc2nnc(C)c(=O)[nH]2)sc(C)c1-c1ccc(C)cc1 the results were Exocytosis inh 1, ABCB6 inh MLPCN 98, PG9 binder 5, rCAG RNA binder 43*, rCAG binder conf 79* and dCAG dye counter 44*.
`CC1(C)C2C/C(=N\O)C(C)(/[N+]([O-])=C/c3cccc([N+](=O)[O-])c3)CC21` (stereo unspecified) gave Exocytosis inh 1, ABCB6 inh MLPCN 91, PG9 binder 0 and rCAG RNA binder -2.
For CC1=NN(c2ccccc2)C(=O)C1=Cc1ccccc1 the results were Exocytosis inh -10, ABCB6 inh MLPCN 98, PG9 binder -1 and rCAG RNA binder 10.
Screening Cc1cccc(Nc2nnc(SC/C(O)=C(\C#N)c3nc4ccccc4[nH]3)s2)c1 returned Exocytosis inh 0, ABCB6 inh MLPCN 100, PG9 binder 0 and rCAG RNA binder 21.
Screening Nc1cccc2[nH]c(C(F)(F)F)nc12 returned Exocytosis inh 1, ABCB6 inh MLPCN 103, PG9 binder -2, rCAG RNA binder 70*, rCAG binder conf 61* and dCAG dye counter 33*.
For O=C(O)CCCN1C(=O)/C(=C/C=C/c2ccco2)SC1=S the results were Exocytosis inh -4, ABCB6 inh MLPCN 103, PG9 binder -3, rCAG RNA binder 60*, rCAG binder conf 51* and dCAG dye counter 19*.
For O=C(Cn1nnc(-c2cccc(C(F)(F)F)c2)n1)NNS(=O)(=O)c1cccc(C(F)(F)F)c1 the results were Exocytosis inh 4, ABCB6 inh MLPCN 99, PG9 binder 2, rCAG RNA binder 54*, rCAG binder conf 38* and dCAG dye counter 10*.
`Cc1ccc(N=C2S/C(=C\c3cn(CC(=O)O)c4ccccc34)C(=O)N2C)cc1` gave Exocytosis inh 2, ABCB6 inh MLPCN 96, PG9 binder -1, rCAG RNA binder 77*, rCAG binder conf 76* and dCAG dye counter 36*.
For CN(C)C(=O)c1cccc(-c2cnc3c(NC=O)cc(-c4ccccc4F)cn23)c1 the results were Exocytosis inh -2, ABCB6 inh MLPCN 96, PG9 binder 1 and rCAG RNA binder 7.
`O=C(O)COc1ccccc1/C=N/NC(=O)COc1ccc(-c2ccccc2)cc1` gave Exocytosis inh 0, ABCB6 inh MLPCN 96, PG9 binder 1, rCAG RNA binder 66*, rCAG binder conf 64* and dCAG dye counter 22*.
